Source: PubChem BioAssay AID2451 (National Center for Advancing Translational Sciences (NCATS), 2010)
Hit rate of the full screen: of about 290,000 compounds, about 2,100 (0.72%) were called active. Inconclusive results (about 4%) are left out. This is one part of a sample in which actives are shown more often than they occur. A number with no mark means an inactive call. The call rests on the fitted dose curve; in most records, active means well fitted inhibition curve with a large enough effect; inconclusive means small, poorly fitted or top-dose-only effect, or effect the other way; inactive means flat fitted curve, though single readings scatter.

Target: Fructose-bisphosphate aldolase (Giardia intestinalis (strain ATCC 50803 / WB clone C6)) (UniProt A8B2U2)
Assay: qHTS Assay for Inhibitors of Fructose-1,6-bisphosphate Aldolase from Giardia Lamblia; further: nearly all actives have a fitted effect of over 55% in size
Details: purified Giardia FBPA; series mostly up to 59.6 µM; activity, negative = inhibition: at the top concentration
Text: Assay Provider: Osnat Herzberg, University of Maryland
The objective of this project is to obtain compounds that inhibit Giardia lamblia growth. G. lamblia is a human pathogen which afflicts impoverished nations; it is the most common cause of outbreaks of diarrhea in the United States. During the course of our study of potential drug targets in Giardia, we have identified the Class II (Zn2+ functions in electrophilic catalysis) fructose-1,6-bisphosphate aldolase (FBPA) as an excellent candidate for drug targeting. FBPA is a key glycolytic pathway enzyme, essential for G. lamblia survival. The human FBPA belongs to the Class I aldolases, which have a different substrate binding site structure and a radically different catalytic mechanism (employing a lysine-Schiff base intermediate). Therefore, affinity-based or mechanism-based inhibitors of the Giardia FBPA are expected not to interfere with the catalytic function of the human FBPA.
A glyceraldehyde-3-phosphate dehydrogenase/triose phosphate isomerase/NAD/arsenate coupled assay was adapted to the 1536-well HTP format for use in the primary screen. This was done by coupling it to a diaphorase/resazurin/resorufin reaction that can be monitored by fluorescence (excitation, 544 nm; emission, 590 nm). Compounds identified in this screen will be further evaluated by coupling the glycerol-3-phosphate/triose phosphate isomerase/NADH assay to a phenazine methosulfate/tetranitroblue tetrazolium color reaction. False positives due to the dehydrogenases and diaphorase inhibition will be eliminated, and selectivity assay will triage inhibitors of mammalian triose phosphate isomerase and the Class I FBPA. G. lamblia FBPA inhibitors identified by the in vitro analyses will be examined for growth inhibition of Giardia trophozoites, and for cytotoxicity in human cells.
Step,Parameter,Value,Description
1,Enzyme reagent,2 uL,40 nM FBPA
2,Compound,23 nL,3.68 nM-57.5 uM final concentration
3,Time,10 min,RT Incubation
4,Substrate/detection Reagent,2 uL,Substrate + enzyme coupling system + AmpLite Red kit
5,Time,20 min,RT Incubation
6,Detector,525 nm/598 nm (Fluorescence),ViewLux Fluorescence Read (Read 1)
1,Medium-binding black solid-bottom Kalypsys plates. FRD or Kalypsys dispenser, 2 uL of FBPA enzyme. Bottle kept at 4C.
2,Compound Library (10 mM ,1:5 dilution). Pin-transferred for a [final] range of 3.68 nM-57.5 uM.
4,FRD or Kalypsys dispenser, 2 uL of reaction mixture. Bottle kept at 4C and covered in foil to protect from light.
6,ViewLux Protocol 1194; Excitation filter wheel A (525/20 Pol; BODIPY TMR FP), Emission filter wheel B (598/25 S; BODIPY TMR FP S).
Keywords: Fructose-bisphosphate aldolase, FBPA , Giardia lamblia , Giardia, HTS, Inhibitors
On the % scale 0 is the no-effect control and ±100 the full control effect; potency means the concentration at half of the fitted maximal effect.

Fructose-bisphosphate aldolase (Giardia intestinalis (strain ATCC 50803 / WB clone C6)), sequence (A8B2U2 whole entry, looked up): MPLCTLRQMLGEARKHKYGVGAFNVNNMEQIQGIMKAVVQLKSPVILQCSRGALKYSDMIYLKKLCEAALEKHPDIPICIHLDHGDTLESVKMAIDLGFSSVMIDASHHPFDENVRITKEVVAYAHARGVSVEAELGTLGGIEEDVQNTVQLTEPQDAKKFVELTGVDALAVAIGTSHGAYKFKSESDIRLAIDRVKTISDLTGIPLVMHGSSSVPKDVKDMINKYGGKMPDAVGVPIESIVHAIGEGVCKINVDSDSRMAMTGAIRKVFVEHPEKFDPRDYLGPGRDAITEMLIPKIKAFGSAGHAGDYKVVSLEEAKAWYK

Q: How did the “activity, negative = inhibition” value turn out when `Cc1ccc(-c2nc3ccccc3[nH]c2=O)cc1` was run?
A: 3.98%

Q: For `COC(=O)C1=CN(c2ccc(F)c(F)c2)C=C(C(=O)OC)C1c1ccc([N+](=O)[O-])cc1`, which “activity, negative = inhibition” value is on record?
A: 0.105%

Q: With `COC(=O)c1cccc(N2C(=O)C3C4C=CC(CC4)C3C2=O)c1` (stereo not given) as the molecule, how does the “activity, negative = inhibition” value read?
A: 5.94%

Q: `COc1ccc(OCc2cc(C(=O)NCC3(C)COC3)no2)c(Cl)c1` was tested. Which “activity, negative = inhibition” value did it give?
A: 3.12%

Q: With `O=[N+]([O-])c1cccc2ncccc12` as the molecule, how does the “activity, negative = inhibition” value read?
A: -0.876%

Q: With `Oc1c(C=Nc2cccc3nsnc23)ccc2ccccc12` as the molecule, how does the Potency read?
A: 5 µM (active)

Q: Which “activity, negative = inhibition” value does the source give for `COc1ccccc1-c1nnc(NC(=O)c2cccc(N3C(=O)CCC3=O)c2)o1` here?
A: 10.3%

Q: `Cc1csc(NC(=O)CN2CCCCCC2)n1` was tested. Which Potency did it give?
A: 22.3 µM (active)

Q: How did the Potency turn out when `COc1cccc(C(=O)Nc2nnc(S(=O)(=O)N3CCCCC3)s2)c1` was run?
A: 17.8 µM (active)

Q: `Cc1ccc(OCc2n[nH]c(=S)n2-c2ccc(C)cc2)cc1` was tested. Which “activity, negative = inhibition” value did it give?
A: -0.791%

Q: For `C=CCc1c(C)nc2cc(-c3ccccc3)[nH]n2c1=O`, which “activity, negative = inhibition” value is on record?
A: -20.9%

Q: With `Cc1noc(C)c1CCC(=O)N1CCCC(CO)(Cc2ccccc2)C1` (stereo not given) as the molecule, how does the “activity, negative = inhibition” value read?
A: -4.45%

Q: For `O=C(CCCC(=O)N1CCN(c2cccc(Cl)c2)CC1)c1ccccc1`, which “activity, negative = inhibition” value is on record?
A: -11.4%

Q: With `COC(=O)c1ccccc1NC(=S)NC(=O)c1ccccc1F` as the molecule, how does the “activity, negative = inhibition” value read?
A: -16.7%

Q: With `COCCCNC(=S)NC(=O)c1ccccc1` as the molecule, how does the “activity, negative = inhibition” value read?
A: 0.0132%

Q: With `O=C(CSc1cccc[n+]1[O-])c1ccc(-c2ccccc2)cc1` as the molecule, how does the Potency read?
A: 17.7 µM (active)

Q: With `CCNC(=S)N(CCN(CC)CC)Cc1cc2cc3c(cc2[nH]c1=O)OCCO3` as the molecule, how does the “activity, negative = inhibition” value read?
A: 0.97%

Q: `O=C(Nc1cccc2ncccc12)C(Cl)(Cl)Cl` was tested. Which “activity, negative = inhibition” value did it give?
A: 0.917%

Q: How did the “activity, negative = inhibition” value turn out when `O=C1c2ccccc2C(=O)N1CCOc1ccc(F)cc1` was run?
A: 1.01%

Q: For `Cc1ccc(NC(=S)NCCc2ccc(Cl)cc2)c(C)c1`, which “activity, negative = inhibition” value is on record?
A: 0.528%

Q: With `Cc1cnc(NC(=O)c2ccccn2)s1` as the molecule, how does the Potency read?
A: 7.92 µM (active)

Q: With `Nc1ccc2nc3c(=O)[nH]c(=S)[nH]c3nc2c1` as the molecule, how does the Potency read?
A: 3.54 µM (active)

Q: Which “activity, negative = inhibition” value does the source give for `COc1ccccc1CCNS(=O)(=O)c1cn(C)nc1C` here?
A: 3.76%

Q: How did the “activity, negative = inhibition” value turn out when `Cn1nccc1/C=N\NC(=O)c1ccc(Cl)cc1` was run?
A: -7.24%

Q: `N#Cc1c(-c2ccccc2)cc(-c2ccccc2)nc1SCC(=O)O` was tested. Which “activity, negative = inhibition” value did it give?
A: 14.5%

Q: With `CCS(=O)(=O)Nc1ccc(C(=O)NCCSc2ccccc2)cc1` as the molecule, how does the “activity, negative = inhibition” value read?
A: 9.82%

Q: With `Cc1ccccc1C(=O)N1CCC(C(=O)Oc2ccc(C#N)cc2)CC1` as the molecule, how does the “activity, negative = inhibition” value read?
A: 3.43%

Q: With `COc1ccc(-c2csc(Nc3ccc(O)cc3)n2)cc1` as the molecule, how does the “activity, negative = inhibition” value read?
A: -23%

Q: With `COc1ccc(N=Nc2c(-c3ccc(OC)cc3)[nH]oc2=O)cc1` as the molecule, how does the Potency read?
A: 12.6 µM (active)

Q: How did the “activity, negative = inhibition” value turn out when `COc1ccccc1-c1nnc(NC(=O)c2ccc3ncsc3c2)o1` was run?
A: 28.4%

Q: With `O=[N+]([O-])c1cc([N+](=O)[O-])c2cccnc2c1O` as the molecule, how does the Potency read?
A: 15.8 µM (active)

Q: Which “activity, negative = inhibition” value does the source give for `O=C(N/N=C/c1ccc(O)c2ccccc12)c1cccnc1` here?
A: -1.74%

Q: For `COc1ccc(OC)c(Nc2nc(-c3ccc(O)c(O)c3)cs2)c1`, which Potency is on record?
A: 8.89 µM (active)

Q: `CCOC(=O)c1cnc2[nH]c3ccccc3n2c1=O` was tested. Which “activity, negative = inhibition” value did it give?
A: 2.05%

Q: With `CCc1ccc(S(=O)(=O)N/N=C\c2ccc([N+](=O)[O-])o2)cc1` as the molecule, how does the “activity, negative = inhibition” value read?
A: -19.2%

Q: How did the “activity, negative = inhibition” value turn out when `Cc1cccc(NC(=S)NCCc2ccc(Cl)cc2)c1C` was run?
A: -7.76%

Q: With `O=C(c1n[nH]c2c1CCC2)N1CCCC(Nc2cccc(F)c2)C1` (stereo not given) as the molecule, how does the “activity, negative = inhibition” value read?
A: -1.71%

Q: For `Cc1nc(-c2ccc(Cl)cc2)sc1C(=O)NN`, which “activity, negative = inhibition” value is on record?
A: -0.949%

Q: Which “activity, negative = inhibition” value does the source give for `Cc1ccccc1NC(=O)C1CCN(C(=O)NC2CCCCC2)CC1` here?
A: 6.06%

Q: `CC(NC(=O)Cn1cc(C(F)(F)F)cc(Cl)c1=O)c1ccccc1` (stereo not given) was tested. Which “activity, negative = inhibition” value did it give?
A: 0.816%

Q: `Cc1ccccc1N1CCN(CCCN2C(=O)C3CCCCN3C2=O)CC1` (stereo not given) was tested. Which “activity, negative = inhibition” value did it give?
A: -15.4%

Q: With `Cn1c(CCN2CCCC2)nc2cc(NS(=O)(=O)c3ccccc3)ccc21` as the molecule, how does the “activity, negative = inhibition” value read?
A: -18.8%

Q: Which “activity, negative = inhibition” value does the source give for `CCn1c(SCC(=O)N/N=C/c2ccccc2OCC(=O)O)nnc1-c1ccc(C(C)(C)C)cc1` here?
A: -14%

Q: With `CCS(=O)(=O)C1=NSC2=NC(=O)/C(=C\c3ccc(OS(=O)(=O)c4ccccc4)cc3)C(=N)N21` as the molecule, how does the “activity, negative = inhibition” value read?
A: -0.451%

Q: `CCCCC1(C(=O)OCC)NC(c2ccc(O)cc2)C2C(=O)N(c3ccccc3)C(=O)C21` (stereo not given) was tested. Which “activity, negative = inhibition” value did it give?
A: 7.01%

Q: How did the “activity, negative = inhibition” value turn out when `CCOc1cc(C2/C(=C(/O)c3ccc(S(=O)(=O)N4CCCCC4)cc3)C(=O)C(=O)N2CCOC)ccc1O` (stereo not given) was run?
A: 20.3%

Q: Which “activity, negative = inhibition” value does the source give for `CCN(CC)c1ccc([N+](=O)[O-])c2cccnc12` here?
A: -27.5%

Q: With `COc1ccc2c3c(c(=O)oc2c1)C1O[C@](CCCCN2C(=O)c4ccccc4C2=O)(Cc2c1ccc1ccccc21)O3` as the molecule, how does the activity, negative = inhibition read?
A: -2.65% [at 12.9 µM]

Q: For `Cc1cc(C)cc(N(CC(=O)NC2CCCC2)C(=O)CCC(=O)Nc2nccs2)c1`, which “activity, negative = inhibition” value is on record?
A: -3.79%

Q: For `CCOC(=O)N1CCC(NC(=O)c2ccc3nc(N4CCOCC4)sc3c2)CC1`, which “activity, negative = inhibition” value is on record?
A: 0.489%

Q: How did the “activity, negative = inhibition” value turn out when `CC(C)c1ccc(N(C(=O)c2ccco2)C(C(=O)NC2CCCC2)c2cccnc2)cc1` (stereo not given) was run?
A: 7.96%

Q: `Cc1ccc(/C=N/NC(=O)c2cc3ccccc3cc2O)o1` was tested. Which “activity, negative = inhibition” value did it give?
A: -19.7%

Q: How did the “activity, negative = inhibition” value turn out when `CSc1ccccc1NC(=O)c1ccc2c(c1)CCN2S(C)(=O)=O` was run?
A: -3.55%

Q: For `C/C(=N\NC(N)=S)c1cccnc1`, which Potency is on record?
A: 15.8 µM (active)

Q: With `CNC(=O)C(=O)N/N=C/c1ccccn1` as the molecule, how does the “activity, negative = inhibition” value read?
A: -28%

Q: For `CNC(=S)N/N=C/c1ccc(N2CCOCC2)s1`, which Potency is on record?
A: 12.6 µM (active)

Q: Which Potency does the source give for `Cc1ccc(OCCCCc2c(C)n[nH]c2C)cc1` here?
A: 20 µM (active)

Q: `Cc1ccc(NS(=O)(=O)c2ccc(-c3ccc(=O)[nH]n3)o2)c(C)c1` was tested. Which “activity, negative = inhibition” value did it give?
A: 4.34%

Q: Which “activity, negative = inhibition” value does the source give for `C/C(=N\NC(=O)c1cccnc1)c1ccc(-c2ccccc2)cc1` here?
A: -7.85%

Q: With `CCOC(=O)CSc1nnc(NC(=O)c2cccc(S(=O)(=O)N3CCCCC3)c2)s1` as the molecule, how does the “activity, negative = inhibition” value read?
A: 8.02%

Q: With `CCc1nn(CCCC(=O)NCc2ccc(C)cc2)c(=O)c2cc3occc3n12` as the molecule, how does the “activity, negative = inhibition” value read?
A: 4.23%

Q: Which Potency does the source give for `CCOc1ccccc1/C=N/NC(=O)CNC(=O)COc1ccccc1` here?
A: 17.7 µM (active)

Q: `O=c1[nH]c(=O)c2nc3ccccc3nc2[nH]1` was tested. Which “activity, negative = inhibition” value did it give?
A: 3.35%

Q: For `CCCCOC(=O)Nc1nnc(CC(=O)NCc2ccccc2)s1`, which “activity, negative = inhibition” value is on record?
A: -0.363%

Q: Which “activity, negative = inhibition” value does the source give for `Cc1ccc(/C=N/NC(=O)CNC(=O)COc2ccccc2)o1` here?
A: -0.787%

Q: `CCCOc1ccc(-c2nc(N)n[nH]2)cc1` was tested. Which “activity, negative = inhibition” value did it give?
A: -0.264%

Q: With `CC(=O)NC(CC(=O)Nc1nccs1)c1ccccc1` (stereo not given) as the molecule, how does the “activity, negative = inhibition” value read?
A: 19.9%

Q: For `Cc1ccc(NS(=O)(=O)c2ccc3c(c2)oc(=O)n3C)c(C)c1`, which “activity, negative = inhibition” value is on record?
A: -5%

Q: With `Cc1cc(C)nc(N/N=C/c2c(C)oc3ccccc23)n1` as the molecule, how does the “activity, negative = inhibition” value read?
A: -26.2%

Q: `COc1ccc(C(=O)CC(=O)c2ccc(C)cc2)c(O)c1` was tested. Which “activity, negative = inhibition” value did it give?
A: 0.0144%
